PubChem BioAssay AID1159580 (chemical genetic matrix, 2015)
Where “and” joins values, the source holds several entries; their conditions need not be identical. Equal entries are not always repeated. Hit rate of the full screen: of about 5,500 compounds, about 2,000 (36%) were called active. Inconclusive results (about 18%) are left out. No stated cut-off is given here; in the data, active means normalized growth mostly below about 0.91 (no sharp cut-off); inconclusive means no clear call, values can overlap the other calls; inactive means mostly above about 0.92. This is one part of the list.

Assay: chemical genetic growth profiling, strain panel (AID 1159580);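 further: tested at 20 µM; growth read once vehicle control cultures reached saturation at 30 °C; 1 = growth at the plate median or of vehicle wells; lower values mean less growth of the strain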
Details: S. cerevisiae deletion strains, growth OD

Measured: normalized growth

CC1CCC2(OC1)OC1CC3C4CC[C@H]5C[C@@H](O)CC[C@]5(C)C4CC(=O)[C@]3(C)C1C2C (stereo partly specified)
inactive: locus YAL013W, strain DEP1, hits give low values 1.01 | locus YAL021C, strain ccr4, hits give low values 0.997 | locus YAL026C, strain drs2, hits give low values 1.03 | locus YAL030W, strain snc1, hits give low values 1.01 | locus YBL061C, strain skt5, hits give low values 1.02 | locus YBR009C, strain hhf1, hits give low values 0.983 | locus YBR021W, strain FUR4, hits give low values 0.991 | locus YBR023C, strain chs3, hits give low values 1.02 | locus YBR171W, strain sec66, hits give low values 1.02 | locus YBR229C, strain ROT2, hits give low values 1.01 | locus YBR231C, strain swc5, hits give low values 0.996 | locus YBR279W, strain paf1, hits give low values 1.01 | locus YCL011C, strain gbp2, hits give low values 1.04 | locus YCL016C, strain dcc1, hits give low values 1.01 | locus YCL029C, strain bik1, hits give low values 0.973 | locus YCL061C, strain MRC1, hits give low values 1.02 | locus YCL069W, strain vba3, hits give low values 1.02 | locus YCR088W, strain abp1, hits give low values 1.03 | locus YDL005C, strain med2, hits give low values 1.01 | locus YDL035C, strain GPR1, hits give low values 1.01 | locus YDL040C, strain nat1, hits give low values 1.01 | locus YDL074C, strain BRE1, hits give low values 0.974 | locus YDL101C, strain DUN1, hits give low values 1.01 | locus YDL134C, strain PPH21, hits give low values 1.01 | locus YDL185W, strain tfp1, hits give low values 0.981 | locus YDL192W, strain arf1, hits give low values 0.992 | locus YDR001C, strain nth1, hits give low values 1.01 | locus YDR069C, strain doa4, hits give low values 1 | locus YDR101C, strain arx1, hits give low values 0.974 | locus YDR137W, strain rgp1, hits give low values 1.02 | locus YDR150W, strain NUM1, hits give low values 1.01 | locus YDR159W, strain sac3, hits give low values 0.962 | locus YDR162C, strain NBP2, hits give low values 1.01 | locus YDR195W, strain ref2 1.04 | locus YDR297W, strain sur2, hits give low values 0.995 | locus YDR318W, strain mcm21, hits give low values 0.975 | locus YDR334W, strain swr1, hits give low values 1.01 | locus YDR335W, strain msn5, hits give low values 1.02 | locus YDR388W, hits give low values 0.982 | locus YDR392W, strain spt3, hits give low values 0.866 | locus YDR502C, strain sam2, hits give low values 0.98 | locus YEL003W, strain gim4, hits give low values 0.999 | locus YEL037C, strain rad23, hits give low values 1.02 | locus YEL061C, strain CIN8 (second series), hits give low values 1.01 | locus YEL061C, strain CIN8, hits give low values 1.01 | locus YER015W, strain faa2, hits give low values 1 | locus YER016W, strain bim1, hits give low values 1.01 | locus YER110C, hits give low values 0.978 | locus YER111C, strain swi4, hits give low values 1.01 | locus YER155C, strain BEM2 (second series), hits give low values 0.97 | locus YER155C, strain BEM2, hits give low values 1.01 | locus YER167W, strain BCK2, hits give low values 1.01 | locus YFR010W, strain ubp6, hits give low values 0.997 | locus YGL078C, strain dbp3, hits give low values 0.982 | locus YGL086W, strain mad1, hits give low values 0.998 | locus YGL167C, strain pmr1, hits give low values 1.01 | locus YGL173C, strain kem1, hits give low values 0.992 | locus YGL227W, strain vid30, hits give low values 1.02 | locus YGL240W, strain doc1, hits give low values 1 | locus YGL248W, strain PDE1, hits give low values 1.02 | locus YGL253W, strain hxk2, hits give low values 1.01 | locus YGR078C, strain PAC10, hits give low values 0.989 | locus YGR135W, strain pre9, hits give low values 0.987 | locus YGR229C, strain SMI1, hits give low values 1 | locus YGR252W, strain gcn5, hits give low values 0.992 | locus YHR013C, strain ard1, hits give low values 1.02 | locus YHR027C, strain rpn1, hits give low values 1.02 | locus YHR030C, strain SLT2, hits give low values 1.01 and 0.963 | locus YHR079C, strain IRE1 (second series), hits give low values 0.988 | locus YHR079C, strain IRE1, hits give low values 0.962 | locus YHR094C, strain hxt1, hits give low values 0.991 | locus YHR129C, strain ARP1, hits give low values 1 | locus YHR142W, strain chs7, hits give low values 1.03 | locus YHR200W, strain rpn10, hits give low values 0.987 | locus YIL066C, strain RNR3, hits give low values 1.01 | locus YIL073C, strain SPO22, hits give low values 0.983 | locus YIL125W, strain kgd1, hits give low values 0.989 | locus YIR030C, strain dcg1, hits give low values 0.984 | locus YJL092W, strain hpr5, hits give low values 1.01 | locus YJL095W, strain BCK1 (second series), hits give low values 1.01 | locus YJL095W, strain BCK1, hits give low values 1 and 0.964 | locus YJL115W, strain asf1, hits give low values 1.03 | locus YJL129C, strain trk1, hits give low values 1.04 | locus YJL134W, strain LCB3, hits give low values 1.01 | locus YJL154C, strain vps35, hits give low values 1.03 | locus YJL164C, strain tpk1, hits give low values 0.989 | locus YJL166W, strain qcr8, hits give low values 1 | locus YJL168C, strain set2, hits give low values 0.986 | locus YJL187C, strain SWE1 (second series), hits give low values 0.997 | locus YJR043C, strain POL32, hits give low values 1 | locus YJR066W, strain TOR1, hits give low values 0.927
